The values below come from the supplement of paper PMC10105736.

Unmarked numbers belong to inactive results.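 How the source made its calls: active = MAPPIT score above the 99th percentile of random reference set scores in the same batch; inactive = at or below it.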

Experiment in all cases: MAPPIT interaction score (arbitrary units); higher = stronger binary interaction signal, active = hit call of the paper
Assay [1] addresses laza. The settings on record: MAPPIT configuration: N-N; pair source set: screen_2.
Assay [2] has as its target lwr. The settings on record: MAPPIT configuration: N-N.
Assay [3] has as its target mira. The settings on record: MAPPIT configuration: N-C; pair source set: Lit-BM-16.
Assay [4] deals with nos. The settings on record: pair source set: Lit-BM-16.
Assay [5] concerns the target mei-P22. The settings on record: MAPPIT configuration: N-N; pair source set: screen_2.
The target in assay [6] is mal. The settings on record: MAPPIT configuration: N-N; pair source set: Lit-BS-16.
In assay [7] the target is otp. The settings on record: MAPPIT configuration: N-N; pair source set: screen_2.
The target of assay [8] is lola. The settings on record: pair source set: RRS.
For assay [9], the target named is kappaB-Ras. The settings on record: MAPPIT configuration: N-N; pair source set: DPIM.
Assay [10] concerns the target l(3)neo38. The settings on record: MAPPIT configuration: N-N; pair source set: Lit-BS-16.
Assay [11] has as its target jvl. The settings on record: pair source set: RRS.
In assay [12] the target is mnb. The settings on record: MAPPIT configuration: N-N; pair source set: Finley_Y2H.
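Further: HEK293T cells with Epo stimulation, STAT-responsive firefly luciferase reporter, fold induction versus unstimulated cells divided by the larger fold induction of two negative controls lacking either bait or prey.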

B1: Es2 (protein)
chain: MSATTRTPATPGTPGTPGSLAMEVARVQNSALAEFKKPTAMVRHKNKPKILTEEKYIEEMSKIIQRDFFPDLERLRAQNDYLDAESRRDFVQMAEIRERYSLGRISGTGRSTSRRNNAMSPATFETPVSQAKCSNTPLPNSRATDTPFSTDGSEKSDAEGRDTTAKLSLDAFLQKYTSEDNQSFQEIIETAEAKLRQKYAVLYNHEKLSAEQLQRALMLPSIETQFEEPDPLRKIETWNYTNMNSIMYVPDGVEYTEEERVQLAERKQSIQHNATRLPDEAKHREMDTKKLNDEVPQNGAGGATATPKVRGFDLLRSPSPRPGEAFSPIMTWGEIDGTPFRLDGGDTPLRPTQGPSFRINENSRRENIAIALAERVSERMRNQKQMALDTARRNIGSPLIRTNMERLASMSPAAQLLATGKLGIRGTPRLRHTPSPMSGRKRKVTPGVVRSTNTPILGEPKPKQQAKISTPAKNVTIDTGSTLTDDLLKIPTKRRTAADFF
Consider B1, for which the MAPPIT interaction score in [1] is 0.373.

B2: CG12259 (protein)
chain: MAHYKGAASEAGRAAQLMKKREIQQQEIEFRKKKIEEELKLDKIENKFATHYDAVEQQLKSSTIGLVTLDEMKAKQEDIVREREKKLAQKKDEKDREKQRALEAIQAEKNKQKRQIQALSFNLDDDEEEEEEDDEDHDKKQLKIKQEDQPKPKWTEIKEDILPIKKKKICKNPDVDTSFLPDREREEQENRLREQLRQEWVMQQAELKDEDISITFSYWDGSGHRRNVLMKKGNSIYQFLQKCLELLRKEFIELKTVMADQLMYVKEDLILPHHYSFYDFIVTKARGKSGPLFQFDVHDDVRMISDASVEKEESHAGKVLLRSWYERNKHIFPASRWEPYDPTKSYDKYTIKDKDKSKK
Regarding B2, in assay [2] (pair source set: Finley_Y2H), the MAPPIT interaction score was 0.18.

B3: brat (protein)
chain: MASSPTPSLDSMRGGANSIESYEHAGYLSDSPLTLSGSSPPASDSAICSDEYTGGSSVKSRSEVTVINGHHPISASVSSSSSASSSSCSSSSSSSSSSSSSSSSTSGLSGCGSTSSSVISANNVASSNGPGVIGSNLQSSNNGGNSGISSLVVGAGKGSNSSSNSSSSNTSANGSPPRCTACKSKCSDAVAKCFECQSYLCANCVTAHEFMHCFNGHNVCLIKGFEASTTGTPLSVGSPSNNPASNEFKYASSLTMMLQQQQQLDSQQQQQQQQLLPAQPMSQLSKIVLAAAAQANSQEQQREDSIYGSLHPQQQQQQQQQQQRQLFCPRHKQELLKFSCRTCCILVCKECIVLEHSTGLHELENVQSPGMTTSTGSTANESALQTLLADMRGKIGEIVGIAGNSDQNLTKVKLQYQKAHNELNETHQFFASMLDERKTELLKELETLYTAKVNSNNSWQQRSRDLIDKGLATCEAVERSPAPPSSLLTEALLLRKSLEQQLQTGIQEMQLPFEIEFMSNYQSIQAGVRNTFGYIRANSSDGGPTGMSLTSNGHGKQPPIARPTQSASNSSASSAGSGHHGHHQQSHHHGHHNHHQTAHHQQLQAQSSLHGLGLGLSGASLLDSSSSAGGAVGAFSNGGLLLGGRDRNALAVEQHFGELMPKRGGGGYTGSNGSATSAVAHYNPYEKWSNGGSDNLFSSVTSGVSGSSAVADAFASLSAVGGSVVSGAGAGGSTVSSESLLDLTNKLLSATIYPPKSQIKRQKMIYHCKFGEFGVMEGQFTEPSGVAVNAQNDIIVADTNNHRIQIFDKEGRFKFQFGECGKRDSQLLYPNRVAVVRNSGDIIVTERSPTHQIQIYNQYGQFVRKFGATILQHPRGVTVDNKGRIIVVECKVMRVIIFDQNGNVLHKFGCSKHLEFPNGVVVNDKQEIFISDNRAHCVKVFNYEGQYLRQIGGEGITNYPIGVGINSNGEILIADNHNNFNLTIFTQDGQLISALESKVKHAQCFDVALMDDGSVVLASKDYRLYIYRYVQLAPVGM
Turning to B3, the figures for the MAPPIT interaction score in [3], in assay [4] (MAPPIT configuration: N-C) and in assay [4] (MAPPIT configuration: N-N) were 1.62, 0.0947 and 0.243, respectively.

B4: mei-P22 (protein)
chain: MDRTTVVPSPASTYCSFMGGSQHSPLRRSQRLIDKENRDLQKIPPKSLSPQLFGNTEDDYSELLLQQGKVVHLKPAAKLVPVRSSDNLVHLGSRDKVVPLKTSNRIVHLKPPYKIIHLKSLDEVEKTVKKKNNIQKEVHQRNSQRRSIQCTPKKRGRKPKQPAKKLQSRISTDQLGSTPSPSKLPAKYPAHFVHQLPPAEDSSCATRRRSLSAPAMQLSDLSLTPDEIQTPERRGEIVNKSPSDLDSDVSLNFSLSDSIGEIFGTKDISSILTMQRPRQYILLEEHLPTLATMLNVDLERLRCVLDITQGLSHEQILRFPIKHEEDELEVP
For the molecule B4, the MAPPIT interaction score in assay [5] was 4.86 (active).

B5: cN-IIIB (protein)
chain: MGFDEKREPTGGRLRLQDIPALTQDHCRMRDPAEVERIINEFVIGGPERMQIVSDFDYTITKQRTEDGGAVPSSFGIFNACQSLPENFKAETDKLYHKYRPIEIDPHMPIAEKVQYMIEWWTKSGELTSGFPFDQSEIDQIASKYTHALRDRTHEFFADLQRLGIPTLVFSAGLGNSVVSVLRQANVLHPNVKVVSNFLQFRDGLLDGFQQPMIHTFNKNETVLNETSEYYDLVHTRDHIIVMGDSIGDADMASGVPASSHIMKIGFLFDHVEANMKKYMDTFDIVLVDDQTMDVPRTLLSLIEKQHKLNLEAPKQSSL
Regarding B5, the figures for the MAPPIT interaction score in assay [6] and in assay [7] were 1.36 and -0.311, respectively.

B6: CG3262 (protein)
chain: MERLLINTIWRSYATKLTGSQVKLMARGLPKKQPIIGVQDIIVVASGKGGVGKSTVAVNFACSLAKLGKRVGLLDGDIFGPTIPLLMNVHGEPVVNDKNLMIPPQNYNVKCLSMGMLTPVETSVIWRGPLVMSAIQRLLKGTDWGLLDVLVIDTPPGTGDVHLSLSQHAPITGVILVTTPHTAAVQVTLKGASMYEKLNVPIFGVVENMKYTICQNCNQRLEFFKDSRISSLPRKLISLPLDSRIADSNESGVPVVIKYPDSKYSYLFTQLAEEITQILNEQRCNQNQNNSAH
Turning to B6, the MAPPIT interaction score in assay [8] (MAPPIT configuration: N-C) was 0.425; in [8] (MAPPIT configuration: N-N), 0.0633.

B7: Cp1 (protein)
chain: MNHLGVFETRFRPRTRHKSQRAQLIPEQITMRTAVLLPLLALLAVAQAVSFADVVMEEWHTFKLEHRKNYQDETEERFRLKIFNENKHKIAKHNQRFAEGKVSFKLAVNKYADLLHHEFRQLMNGFNYTLHKQLRAADESFKGVTFISPAHVTLPKSVDWRTKGAVTAVKDQGHCGSCWAFSSTGALEGQHFRKSGVLVSLSEQNLVDCSTKYGNNGCNGGLMDNAFRYIKDNGGIDTEKSYPYEAIDDSCHFNKGTVGATDRGFTDIPQGDEKKMAEAVATVGPVSVAIDASHESFQFYSEGVYNEPQCDAQNLDHGVLVVGFGTDESGEDYWLVKNSWGTTWGDKGFIKMLRNKENQCGIASASSYPLV
As to B7, the MAPPIT interaction score in assay [9] is 0.259.

B8: Pdk1 (protein)
chain: MKCKSWSNKINNYVVRKIKSIKINGTQQQLQLPGSGASGIAAAAVITVASDCGENCSSNGTEHQQHFNIATTTATSATEATMPAMAKEKASATVSLGESNFRDINLKDLAVVVEAASRLHHQQNVCGCGAVSSTENNNNSRYGSSKYLTNGHTSPLAAAVASNSSSVATTPHCRMLHNCSLQQYQNDIRQQTEILDMLRQQHQQGYQSQQQQQQPQQQQEQQQQQEQSQQQQQLQNPAPRRSPNDFIFGRYIGEGSYSIVYLAVDIHSRREYAIKVCEKRLILRERKQDYIKREREVMHQMTNVPGFVNLSCTFQDQRSLYFVMTYARKGDMLPYINRVGSFDVACTRHYAAELLLACEHMHRRNVVHRDLKPENILLDEDMHTLIADFGSAKVMTAHERALATEHCSEQRRSNSDEDDEDSDRLENEDEDFYDRDSEELDDGDDEQQQEEMDSPRHRQRRYNRHRKASFVGTAQYVSPEVLQNGPITPAADLWALGCIVYQMIAGLPPFRGSNDYVIFKEILDCAVDFPQGFDKDAEDLVRKLLRVDPRDRLGAQDEFGYYESIRAHPFFAGIDWQTLRQQTPPPIYPYLPGVSQDEDFRSSYTVPGDLEPGLDERQISRLLSAELGVGSSVAMPVKRSTAKNSFDLNDAEKLQRLEQQKTDKWHVFADGEVILKKGFVNKRKGLFARKRMLLLTTGPRLIYIDPVQMIKKGEIPWSPDLRAEYKNFKIFFVHTPNRTYYLDDPEGYAIHWSEAIENMRKLAYGDPSSTSAVSCSSGSSNSLAVISNSSAASSSNSPTVKRSSPVNAPQASTASDNRTLGSTRTGTSPSKKTASK
Consider B8, for which, in assay [10], the MAPPIT interaction score is 1.81.

B9: TH1 (protein)
chain: MEVEYDDSGWQGRAKGQTNPEETLEDNPQKTIQECLEKFLTPDYIMEPGIFTQLKRYFQSGGSPEEVISMLSENYKAVAQMANLLAEWLILAGVKVTEVQAMVENHLKEMILKSFDPKKADTIFTEEGETPDWLTEMIDHYTWRSLIYRLAEEYPDCLMLNFTIKLISDAGFQSEITSISTAAQQIEVFSRVLKTSIVKFLNNPDDVHGAIQECARMVCHGQHTYVYSQVLIQVLSQEQKGGFNMKRLSQEIIKYALQNNQNVTPITMALNGSAVYPQACQALTSMLTRNTLNPADITVLFRNYSGSDPPPIDLIRNPQFLELLVDALFRSGVKINPEHKPKYMFLLAYASAVIDQPAKKRPMTERMLNKEELKSTIQAIEKAHTICNVDQGSTELIAELQTLYNCIKYPVVGVGVIRWIENVVMEPSYFKLSTDSCPTHLAVLDEVAAVHPTLQQQILFLLIRLFESKQDELEILVQLEMKKMILDRMVNLLTRGCVVPVLRYIKQCCAIEDTDISLIRYFVTEVLETITHPYSPEFVQLFLPMVENEEITGTMRGEGDNDPVSEFIVHCKAHYTTV
Regarding B9, the figures for the MAPPIT interaction score in [11] (MAPPIT configuration: N-C) and in [11] (MAPPIT configuration: N-N) were 0.00492 and -0.0162, respectively.

B10: CG6153 (protein)
chain: MPHGHSHDHGGCSHEASDVDHALEMGIEYSLYTKIDLDNVECLNEETDGQGKSVFKPYEKRQDLSKYVESDADEELLFNIPFTGNIKLKGIIISGANDDSHPNMVKIFKNRPRMTFDDARAKPDQEFQLTRDARGEIEYSPKVVTFSSVHHLSLYFPSNFGEDITRIYYIGLRGEFTEAHYHGVTICNYESRANAADHKEKAFDGVGRAIQ
Regarding B10, the MAPPIT interaction score in assay [12] is 1.74.

B11: pcs (protein)
chain: MSSAEDGELDPQIQIELENLNSATDEINKLEIELEEANSTFRILLNESTRRLKVSSKKLGNCIEKARPYYEALDKAREAQIECQKAAVKFQRANEIHAAAKETVALAEQRFMSNSHEWQFDNAWQEMLNHATQKVMDAETQKADCHAEHQRLTKLFNAAEQKLQQLEDRFRRSINKSRPYFEEKQVCQDQLQTQKNRIQELQQQVAGAKSTYSTALRNLERISEDIHRQRGDFPTPPGPREPGVGAELNSPTSSALPSLPDFQLELEKCDYPSIAGSQMSLGAKTPQAAAETEDEEDACDYDETGAGELRGVVDERDLEALRQKVKILAVRPIEGGDGQQQNDVWEHELKATVDKLDHLMMLKETAKRQQTNRLKSTEQRPDSLGAEALKRHCDVVEVKVTSCATTASLPVTPHHQLNHLAPPTPIKKLQQQLAPLPSVNVSMRELPLLARLSNELLDRSSAAFGGVRKTLRRRSLE
Take B11: the MAPPIT interaction score in [2] (pair source set: Curagen_low_conf) is -0.177.
